In PubChem BioAssay (NCI):
The panel holds about 79,000 compounds, 15% with a hit somewhere; the sample as a whole holds those more often. Active and inactive are the calls of the source. Rule as the data show it: active = growth inhibition above about 70%; inactive = the rest.

Assays:
[1] = NCI Yeast Anticancer Drug Screen. Data for the rad50 strain (AID 155);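 also: 0% = growth of vehicle-only cultures of the same strain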; details: S. cerevisiae rad50 strain growth inhibition; at 50.0 µM; active compounds read high
Summary of the method: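 DNA repair mutant yeast, compound exposure, growth read-out; inhibition is taken relative to vehicle.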

[2] = NCI Yeast Anticancer Drug Screen. Data for the mec2-1 strain (AID 157); details: S. cerevisiae mec2-1 strain, at 50.0 µM, active compounds read high
Summary of the method: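 Strain: mec2-1 (DNA repair/cell cycle alteration). Compound exposure, then growth measured; inhibition expressed relative to vehicle.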

[3] = NCI Yeast Anticancer Drug Screen. Data for the sgs1 mgt1 strain (AID 161);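 also: 0% = growth of cultures given vehicle only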; details: S. cerevisiae sgs1 mgt1 strain, at 50.0 µM, active compounds read high
Summary of the method: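 Inhibition of yeast growth, normalised to vehicle-treated controls, is reported for a strain bearing genetic alterations in DNA damage repair.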

[4] = NCI Yeast Anticancer Drug Screen. Data for the cln2 rad14 strain (AID 165);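 also: 0% = growth equal to vehicle treated cultures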; details: S. cerevisiae cln2 rad14 strain, at 50.0 µM, active compounds read high
Summary of the method: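 Compounds are applied to the cln2 rad14 yeast strain, and growth is then compared with that of vehicle-treated cultures to give inhibition.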

[5] = NCI Yeast Anticancer Drug Screen. Data for the bub3 strain (AID 167); details: S. cerevisiae bub3 mutant strain, at 50.0 µM, active compounds read high
Summary of the method: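 In this screen, a yeast mutant lacking normal mitotic checkpoint function is challenged with compound. Relative growth versus vehicle gives the inhibition value.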

[6] = NCI Yeast Anticancer Drug Screen. Data for the mlh1 rad18 strain (AID 175); details: S. cerevisiae mlh1 rad18 strain growth inhibition; at 50.0 µM; active compounds read high
Summary of the method: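 Read-out is yeast growth inhibition, calculated against vehicle-only controls. The compound was applied to a strain engineered with DNA damage repair alterations.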

Measured: growth inhibition

CCOC(=O)CS
inactive: [1] 11.2% | [2] -6.5% | [3] -15.6% | [4] 5.7% | [5] 20.6% | [6] 22.6%

Cc1ccc([N+](=O)[O-])cc1NC(=O)C(=O)C1CCC2=C(Sc3ccccc3N2)C1=O (stereo not given)
inactive: [1] 0.5% | [2] -16.9% | [3] -9.45% | [4] -17.9% | [5] -0.4% | [6] -5.85%

COc1ccc(C(SCC(N)C(=O)O)(c2ccccc2)c2ccccc2)cc1 (stereo not given)
inactive: [1] 32.8% | [2] -11.7% | [3] 37% | [4] -42.4% | [5] 10.8% | [6] 54.6%

CCOC(=O)C1=CNC(C(=O)OCC)C1c1cccn1-c1ccc(Cl)cc1[N+](=O)[O-] (stereo not given)
inactive: [1] 8.6% | [2] 16.8% | [3] 10.8% | [4] 29% | [5] 3.8% | [6] 40.8%

CC(C)(C)OC(=O)c1cccc(Br)c1
inactive: [1] -8.1% | [2] -12.8% | [3] -4.55% | [4] 15.2% | [5] 12.8% | [6] 11.1%

O=C(/C=C/c1ccccc1)CC1OC(=O)c2ccccc21 (stereo not given)
inactive: [1] 14.3% | [2] -15.9% | [3] 10.3% | [4] 23.1% | [5] 3.15% | [6] -20.9%

CCCCCCCCCCCCCCCCCCCl
inactive: [1] 4.9% | [2] 6.6% | [3] 0.05% | [4] -31.1% | [5] 5.7% | [6] 28.4%

CN1CCCC(NC(c2ccccc2)c2ccccc2)C1 (stereo not given)
inactive: [1] 25.4% | [2] 0.45% | [3] 23.9% | [4] -11.8% | [5] 34.5% | [6] 18.9%

NC(=O)/C(N=Nc1ccccc1)=N\Nc1ccccc1
active: [1] 94.2% | [2] 94.8% | [3] 94.8% | [4] 73.2% | [5] 95.5% | [6] 94.8%

CCC1CCC(Cc2ccncc2)CC1 (stereo not given)
inactive: [1] 3.65% | [2] -7.4% | [3] -11.9% | [4] -78.9% | [5] 13.4% | [6] -0.9%

NC(CO)C(O)c1ccc([N+](=O)[O-])cc1 (stereo not given)
inactive: [1] -14.6% | [2] -33.2% | [3] -3.3% | [4] -7.25% | [5] -12.2% | [6] -13.7%

O=C(Oc1c([N+](=O)[O-])cc(-c2ccccc2)cc1[N+](=O)[O-])c1ccccc1
inactive: [1] 22.7% | [2] 18.1% | [3] 9.05% | [4] 13.1% | [5] 20.1% | [6] 35.6%

O=C1CCCCC1CN1CCCC1 (stereo not given)
inactive: [1] -10.4% | [2] -12% | [3] -33.6% | [4] 21.4% | [5] -42.5% | [6] -22.6%

O=C(O)c1ccc(C(=O)O)nc1
inactive: [1] -39.7% | [2] -4.75% | [3] 0.95% | [4] -14.4% | [5] 4.8% | [6] -1.35%

CCCCCCCCC(=O)c1ccc(N=Nc2ccc(OCC)cc2)cc1
inactive: [1] -6% | [2] 12.9% | [3] -5.5% | [4] -8.55% | [5] 3.15% | [6] -14.8%

c1ccc2c(c1)C[N+]1(CCCCCC1)C2
inactive: [1] 7% | [2] 6.05% | [3] 11% | [4] -10.3% | [5] 1.05% | [6] 10.7%

COc1cc([C@@H]2OCC3C(c4ccc5c(c4)OCO5)OCC32)cc(OC)c1OC (stereo not given in full)
inactive: [1] 9.9% | [2] -17.2% | [3] 24.2% | [4] 28.6% | [5] 43.4% | [6] 18.4%

O=S(=O)(/N=C1C=C/C(=N\S(=O)(=O)c2ccccc2)C2C/1C2(c1ccccc1)c1ccccc1)c1ccccc1 (stereo not given)
inactive: [1] 39.7% | [2] 17.6% | [3] 29.8% | [4] -30.6% | [5] 1.75% | [6] 13.7%

NC(=O)c1ccccc1O
inactive: [1] 13.5% | [2] 5.15% | [3] 11.4% | [4] 6.2% | [5] 0.6% | [6] 15.2%

OCCCC1CCN(CCO)CC1
inactive: [1] -22.2% | [2] -27.5% | [3] -18.8% | [4] 1.3% | [5] -8.7% | [6] -10.3%
